Assay outcomes deposited in PubChem BioAssay by several laboratories.
Sampled rows, rich in hits. Any-hit rate of the full collection: about 1.4%.
GALR2 antag = antagonists of human galanin receptor 2 (GALR2). inhibition, % at 4 µM. GALR2-expressing cells, antagonist mode. O43603. 0.39% of 140,000 active;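 note: cells stimulated with galanin 1-16 at roughly its EC80; 0% = agonist challenge control and 100% = basal control without agonist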
Mac1 fbg inh = CD11b/CD18-fibrinogen binding inhibition; inhibition, % at 10 µM; K562 CD11b/CD18 adhesion to fibrinogen, ATPlite luminescence; Mn2+ added to activate the integrin; 0.54% of 93,000 active; P05107+P11215;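 active = primary inhibition of 50% or more at 10 µM, then 40% or more on retest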
Target sequence (P05107 whole entry, looked up, other chains not shown): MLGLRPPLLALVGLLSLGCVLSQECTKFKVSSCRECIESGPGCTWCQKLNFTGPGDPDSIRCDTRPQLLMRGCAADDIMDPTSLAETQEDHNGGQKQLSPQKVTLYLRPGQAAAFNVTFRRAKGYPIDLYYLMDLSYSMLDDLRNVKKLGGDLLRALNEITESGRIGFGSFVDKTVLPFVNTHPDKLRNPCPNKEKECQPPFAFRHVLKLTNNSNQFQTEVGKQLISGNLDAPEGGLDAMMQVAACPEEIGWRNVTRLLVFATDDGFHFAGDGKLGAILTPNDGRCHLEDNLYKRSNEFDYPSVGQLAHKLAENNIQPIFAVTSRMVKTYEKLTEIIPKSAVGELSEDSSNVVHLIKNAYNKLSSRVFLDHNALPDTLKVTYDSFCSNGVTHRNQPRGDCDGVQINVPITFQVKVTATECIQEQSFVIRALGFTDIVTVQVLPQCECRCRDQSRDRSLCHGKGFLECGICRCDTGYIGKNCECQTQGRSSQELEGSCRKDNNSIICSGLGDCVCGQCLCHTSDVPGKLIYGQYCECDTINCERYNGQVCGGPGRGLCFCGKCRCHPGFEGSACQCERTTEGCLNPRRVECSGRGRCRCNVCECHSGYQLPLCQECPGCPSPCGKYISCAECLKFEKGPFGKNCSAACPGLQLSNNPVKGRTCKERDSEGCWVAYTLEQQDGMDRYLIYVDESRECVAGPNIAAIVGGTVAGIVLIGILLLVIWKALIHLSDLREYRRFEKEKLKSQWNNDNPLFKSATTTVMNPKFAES
S1P2 ag = S1P2 (human) receptor agonism | O95136 | S1P2-expressing cell line, agonist reporter read-out | activation, % at 4.5 µM | 0.46% of 97,000 active | AID 729; in the data active = activation above about 16%;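 note: 0% = vehicle low control and 100% = maximal reference agonist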
S1P2 blocker = antagonists of human S1P2 receptor. 0.21% of 97,000 active. O95136. inhibition, % at 5 µM. cell-based S1P2 antagonist assay, inhibition at 5 uM; in the data active = inhibition above about 45%;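 note: CRE beta-lactamase reporter cells expressing human S1P2 stimulated with S1P; 0% = agonist at EC80 alone and 100% = agonist plus reference antagonist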
GALR2 agonist = GALR2 (human) receptor agonism. O43603. AID 803. activation, % (no concentration beside the values). GALR2-expressing cells, agonist activation read-out. 0.48% of 140,000 active; in the data active = activation above about 5%, passing the limit was not always enough;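 note: 0% = vehicle buffer wells and 100% = reference agonist at full effect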
Mac1 fbg enh = increases human CD11b/CD18 adhesion to fibrinogen; activation, % at 10 µM; K562 CD11b/CD18 adhesion to fibrinogen, ATPlite luminescence; 0.07% of 93,000 active; AID 1499;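 active = 10 µM primary screen giving 50% or more activity, confirmed by 40% or more on retest at that dose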
GALR2 blk conf = GALR2 (human) antagonism confirmed; shares compounds with GALR2 antag; GALR2-expressing cells, antagonist mode, inhibition; inhibition, % at 4 µM; 60% of 480 active; AID 866;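 note: cells stimulated with galanin at about its EC80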
BLA inh counter = counter-screen for GALR2 antagonists: beta-lactamase reporter inhibitors; shares compounds with GALR2 antag; inhibition, % at 4.2 µM; 36% of 480 active; CHO NFAT-BLA reporter, beta-lactamase FRET, thapsigargin-stimulated;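 active = inhibition above the mean inhibition across tested compounds plus 3 SD, cut at about 27% in these data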;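 note: 0% = 500 nM thapsigargin stimulated wells and 100% = unstimulated BSA only wells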
Active calls of the source: *; x = no result shown. Cut-off read from the data, not from the text of the source, unless noted: active = inhibition above about 27%; inactive = the rest.

SMILES | GALR2 antag | Mac1 fbg inh | S1P2 ag | S1P2 blocker | GALR2 agonist | Mac1 fbg enh | GALR2 blk conf | BLA inh counter
CCc1c(C)nc2ncnn2c1NCCc1ccc(OC)cc1 | 32* | x | -10 | 27 | -2 | x | 35* | 10
COCCCN=C1NN=C(c2cc(C)n(Cc3ccco3)c2C)CS1 | 7 | x | x | x | 2 | x | x | x
O=C(Nc1ccc2nc(-c3cccnc3)[nH]c2c1)C12CC3CC(CC(C3)C1)C2 | 43* | x | -7 | 4 | -3 | x | 30* | 10
COCC(=O)Nc1ccc(S(=O)(=O)Nc2cc(C)nc(C)n2)cc1 | 7 | -4 | -3 | -3 | -2 | -3 | x | x
Cc1[nH]c2ccc(OCc3ccccc3)cc2c1CCN1C(=O)OC(C)(C)C1(C)O (stereo not drawn) | -2 | 7 | -3 | -8 | -3 | 10 | x | x
COc1ccc([C@H]2[C@H](C(=O)C(C)(C)C)N3N=Cc4ccccc4C3[C@]23N=C(c2ccccc2)OC3=O)cc1 (stereo partly drawn) | 0 | -3 | -6 | -13 | -2 | 0 | x | x
CC(C)CN(C(=O)CSc1nnc2c(Cl)cc(C(F)(F)F)cn12)C1CCS(=O)(=O)C1 (stereo not drawn) | 5 | 7 | -6 | 8 | -1 | -1 | x | x
CCOc1ccc(C2=Nn3c(nnc3-c3ccccc3OC)SC2)cc1 | 33* | 28 | 5 | 6 | 5.3* | -1 | 32* | 60*
O=C(CC1CCCCC1)Nc1ccccc1-c1ccccc1 | -7 | x | x | x | 1 | x | x | x
COc1cccc(C2=CC(c3ccccc3)n3ncnc3N2)c1 (stereo not drawn) | 27* | x | -7 | 25 | -1 | x | 30* | 36*
O=C(CCl)N1N=C(c2ccco2)CC1c1cccs1 (stereo not drawn) | 29* | -10 | x | x | -1 | -6 | 33* | 18
Cc1ccc(C(C)C)c(OCC(=O)Nc2ccc(Cl)cn2)c1 | 0 | 14 | -1 | -12 | 2 | 0 | x | x
COc1ccc(-n2cccc2/C=C/[N+](=O)[O-])cc1 | 20 | x | x | x | 0 | x | x | x
COc1ccccc1-n1nc(C(=O)Nc2ccc3c(c2)OCO3)c2ccccc2c1=O | 42* | -3 | x | x | -2 | 1 | 26 | 31*
CCOC(=O)c1c(NC(=O)/C=C/c2ccc3c(c2)OCO3)sc(C)c1CC | -5 | -6 | -1 | 3 | -3 | -2 | x | x
CCCCNS(=O)(=O)c1ccc2nc(SCC(=O)Nc3ccccc3Cl)[nH]c2c1 | 4 | 47 | x | x | -1 | -5 | x | x
COc1ccc(C(=O)Cn2nnc(-c3ccccc3NC(=O)C3CCCCC3)n2)cc1 | 4 | 6 | -4 | -13 | -2 | 2 | x | x
O=C(CSc1ccc(Cl)cc1)N1CCOCC1 | 29* | 1 | -5 | -5 | -2 | -7 | -2 | -4
CC(/C=N/NC(=O)Cc1cccn1C)=C\c1ccco1 | -13 | 11 | 0 | -16 | 1 | -1 | x | x
CCC(C)n1c(=N)c(C#N)cc2c(=O)n3ccccc3nc21 (stereo not drawn) | -14 | x | 4 | -53 | 3 | x | x | x
COc1ccccc1S(=O)(=O)Nc1ccc2cn[nH]c2c1 | 27* | x | x | x | -2 | x | 20 | 10
COc1ccc(-c2cc(C3CCN(c4cc(Cl)nc(N)n4)CC3)[nH]n2)cc1 | -4 | x | -12 | 6 | -1 | x | x | x
Cc1ccc(C)c(S(=O)(=O)Nc2ccc(O)cc2)c1 | -2 | -9 | -2 | 12 | -4 | 1 | x | x
Cc1ccc(NC2=Nc3ccccc3N3C2=Nc2c(c(C)nn2-c2ccccc2)C3c2ccc(O)c(O)c2)cc1 (stereo not drawn) | 58* | x | -9 | 77* | 4 | x | 51* | 69*
O=C(CN1C(=O)NC2(CCCCC2)C1=O)Nc1ccccc1Cl | 10 | 1 | x | x | -1 | -1 | x | x
SMILES | GALR2 antag | Mac1 fbg inh | S1P2 ag | S1P2 blocker | GALR2 agonist | Mac1 fbg enh | GALR2 blk conf | BLA inh counter
Cn1c(-c2c(N)n(-c3ccccc3)c3nc4ccccc4nc23)nc2ccccc21 | 33* | x | x | x | 0 | x | 35* | 47*
O=[N+]([O-])c1cc(-c2ncccn2)c([N+](=O)[O-])s1 | 45* | x | x | x | -1 | x | 55* | 26
CCOc1ccc(Br)cc1S(=O)(=O)Nc1ccc(NC(=O)c2ccccc2C)cc1 | 7 | x | x | x | -1 | x | x | x
COC(=O)C1=C(C(=O)OC)C(c2ccccc2O)c2sc(=O)[nH]c2S1 (stereo not drawn) | -1 | x | x | x | -1 | x | x | x
CCC(C(=O)OCC(=O)Nc1ccc(Cl)c(S(=O)(=O)N(C)C)c1)c1ccccc1 (stereo not drawn) | 15 | x | x | x | 0 | x | x | x
Cn1cnc([N+](=O)[O-])c1S(=O)(=O)c1ccc(Cl)cc1 | 38* | x | x | x | -1 | x | 41* | 21
O=C(CCS(=O)(=O)c1ccccc1)Nc1ccccc1-c1nc2ccccc2s1 | -6 | 0 | x | x | 0 | 12 | x | x
Oc1sc(C=Nc2ccc(F)cc2)c2ccccc12 | 39* | -11 | -7 | 27 | -2 | -3 | 27* | 14
Nc1ccc2c(c1)C/C(=C/c1ccco1)C2=O | 29* | x | x | x | -2 | x | 33* | 36*
COc1ccccc1CC(=O)Nc1ccc2c(c1)CCC2 | -13 | -9 | x | x | -1 | -1 | x | x
COC(=O)c1ccc(COC(=O)c2[nH]c(C)c(C(C)=O)c2C)o1 | 27* | 76* | -2 | 29 | 0 | -8 | 30* | 2
COc1ccc(CS(=O)(=O)/C(Cl)=C(/Cl)C(=O)Nc2ccc(OC)nc2)cc1 | 93* | -11 | -14 | 95* | -4 | -4 | 92* | 92*
O=C(Nc1ncc(Cc2ccc(SC(F)F)cc2)s1)c1ccc(OC(F)F)cc1 | 33* | x | x | x | 3 | x | 8 | 27*
CCCCCOc1ccc(Br)cc1/C(C)=N/NC1=NCCN1 | 28* | x | -6 | 21 | 0 | x | 8 | 28*
Cc1ccccc1Nc1cccc2nonc12 | 33* | x | x | x | -3 | x | 38* | 47*
Cc1sc2ncnc(NCc3cccs3)c2c1C | 28* | x | -1 | 37 | -2 | x | 24 | 14
CC(=O)c1c(N2CCN(Cc3ccccc3)CC2)nc(=S)n(Cc2ccccc2)c1C | 7 | x | x | x | -1 | x | x | x
Cc1n[nH]c(C)c1N1C(=O)c2cccc3c(Br)ccc(c23)C1=O | 44* | x | -10 | 74* | -1 | x | 28* | 25
O=C(N/N=C/c1cc2c3c(c1O)CCCN3CCC2)c1ccccc1O | 32* | x | x | x | -2 | x | 35* | 24
COc1ccc(OC)c(S(=O)(=O)N2CCCCCC2)c1 | 28* | 1 | x | x | -2 | -2 | 2 | 0
COC(=O)/C(=C1/Oc2cc(C)oc(=O)c2S1)C(F)(F)F | 61* | x | x | x | -2 | x | 66* | 51*
Cc1ccc(NC(=S)N2CCN(CCN3C(=O)c4cccc5cccc(c45)C3=O)CC2)cc1 | -8 | -6 | -3 | -1 | -2 | 45 | x | x
